Screening data (PubChem BioAssay)
Shown are actives, neighbours in structure and some others; about 3.5% of the full set was active somewhere.
GPR151 activ = activates the human receptor GPR151; Q8TDV0; PathHunter beta-arrestin GPR151 cells, luminescence; activation, % at 11.2 µM; 650,000 compounds, 1% hits; AID 1508602; in the data active means activation above about 4.9%;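 further: 0% = median of compound wells and 100% = cells with positive control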
MITF inh = inhibitors of human MITF; O75030; AlphaScreen MITF homodimerization, bead proximity signal; inhibition, % at 2.6 µM; 650,000 compounds, 0.91% hits; in the data active means inhibition above about 50%;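 further: 0% = vehicle wells with protein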
FBW7 activator = human FBW7 E3 ligase activation, primary screen; AlphaScreen FBW7–phospho-cyclin E peptide binding, activator screen; normalized activity (activation), % at 26.1 µM; 650,000 compounds, 0.13% hits; AID 1259310; in the data active means normalized activity above about 1.9%;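 further: purified mutant Fbw7 with reduced substrate affinity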
TEAD-YAP block = TEAD-YAP interaction inhibition. HEK-TIYL cells, TEAD-Gal4/YAP UAS-luciferase luminescence. AID 1259422. inhibition, % at 9.12 µM. 640,000 compounds, 1.4% hits; in the data active means inhibition above about 32%;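 further: 0% = median of test compound wells and 100% = reference inhibitor wells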
Starred values were filed as active, the others as inactive.

SMILES | GPR151 activ | MITF inh | FBW7 activator | TEAD-YAP block
COC1CC2CCC(C)C(O)(O2)C(=O)C(=O)N2CCCCC2C(=O)OC(C(C)CC2CCC(O)C(OC)C2)CC(=O)C(C)/C=C(\C)C(O)C(OC)C(=O)C(C)CC(C)/C=C/C=C/C=C/1C (centres undefined) | 1 | -10 | 0 | -9
O=C(CSc1c[nH]c2ccccc12)Nc1ccccc1C(F)(F)F | 0 | -9 | 0 | 1
COc1ccccc1N=Cc1c(O)n(-c2ccc(F)cc2)c(=O)[nH]c1=O | 1 | 3 | 0 | 6
CCOC(=O)C1=C(C)N=c2s/c(=C\c3cc(Br)c(OC)cc3OC)c(=O)n2C1c1ccc(N(C)C)cc1 (centres undefined) | 3 | -5 | 0 | -4
Cn1c(SCC2CCCO2)nnc1-c1ccccc1O (centres undefined) | 0 | 10 | 0 | 61*
Nc1nonc1-c1nc2ccccc2n1CC(=O)Nc1ccccc1C(F)(F)F | -1 | 3 | 0 | 34*
CSc1ccccc1C(=O)Nc1sc2c(c1C#N)CCN(C(C)=O)C2 | -2 | -8 | 0 | 46*
Nc1ccc(-c2cnn3c(NCc4ccc5c(c4)OCO5)ccnc23)cc1 | -1 | 7 | 2.5* | -66
Cc1ccc(C)c(N2CCN(Cc3cccnc3)CC2)c1 | -1 | 30 | 0 | 9
O=C(Nc1cccnc1)c1ccc(C2CCCCC2)cc1 | 2 | 4 | 0 | -78
Cc1ccc(Nc2nc(-c3ccncc3)cs2)c(C)c1 | 2 | 0 | 0 | -74
